# From the supplement of paper PMC11417369
# ± gives the standard deviation of the averaged measurements. In all, about 25,000 sequences were measured (“ln(normalized median fluorescence intensity)”: median about 7.9, highest 2% from about 11 on). The entries come from a sample that favours the highest values as a whole.
# Tested on: PfAP2-I AP2 domain 3 (GST-tagged)
# Assay: gcPBM binding intensity (ln(normalized median fluorescence intensity)); higher = stronger DNA binding
# Procedure, shortened: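 An Agilent 4 × 180k array of primer-extended double-stranded 36-bp intergenic genomic probes, with negative controls, was incubated for 1 h with GST-tagged P. falciparum DNA-binding domains expressed in E. coli. Alexa488 anti-GST antibody detected bound protein, scanned at 488 nm. Binding intensity is the highest Masliner-normalised natural-log median intensity across replicate spots of either probe orientation.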
row,Sequence,gcPBM binding intensity (ln)
1,AATATAAAATAATGCACACATAAACAAAAAATCAAA [CACACA_site1371],10.9 ± 0.88
2,TAAGTTATATGTATATGTACTTATATATATATATAT [XGTACX_site5402],9.16 ± 0.76
3,AAATTACCCATCCATACACACATATTTTTTTTAATT [CACACA_site2189],7.96 ± 0.64
4,TTTTTTTTTTTTTTCTGTACTTAAAAAGGGGGAGAA [XGTACX_site3799],8.79 ± 0.7
5,AAAAAAAGTTGATACTGTACTCGTGCATTATGAATA [XGTACX_site5558],11.3 ± 0.57
6,TTCGCCCTAAATAGAGTGCATTATATATATTAATAT,11.4 ± 0.58
7,TTTTTTTTCATTTTATGTACACATAATTTAATATAT [XGTACX_site5768],8.16 ± 0.45
8,AAAAAGAACAGAAACACACAAATAAAATAAAATTGT [CACACA_site6921],7.72 ± 0.61
9,TATAATAATAATTATACATGCATGAATATTTATATG [TGCATGCA_site811],7.67 ± 0.21
10,AATATGTAAATATGGGTGCTTTAAAATATATTCATT [GTGCAC_site9583],11.1 ± 0.66
11,ATTAAAATTTAAAATACACACACATATATATAATAT [CACACA_site8612],7.91 ± 0.42
12,TAAATTTATGGACACACACACATATATATATATATA [CACACA_site4620],9.45 ± 0.35
13,TATAATATATGTATATGTACTTATGTTGAGAAACAT [XGTACX_site2117],7.72 ± 0.59
14,TGAACATATTAAAATTGTACATATGCACAATATGTA [XGTACX_site6801],8.53 ± 0.29
15,TATATATATTAGTGTGCACACTTTTTATTTTTATCC [CACACA_site8506],9.33 ± 0.4
16,TATAATTATTTTTTTCTAAATATTATAAGGTATTCA [GTGCAC_negctrl_site205],7.18 ± 0.33

row,Sequence,gcPBM binding intensity (ln)
1,AAAAAAAAAAAAAAAAGTACATGAAAAAAAGAAGAA [XGTACX_site8384],8.7 ± 0.27
2,AAAAATATAATATAATGTACACAAAAAAAAAAAAAT [XGTACX_site4914],8.18 ± 0.15
3,TATATGAACTTATATACACACCATTTTTGTAAATCT [CACACA_site4547],7.62 ± 0.54
4,ATTTTACATATTTGCACACATATATTTAAATACATA [CACACA_site4627],9.85 ± 0.28
5,TACACACCTAACTATGCATGCATCAATATAGTGGAT [TGCATGCA_site443],7.76 ± 0.75
6,TAAATATATTAAGCTTGTACATGAAAAAAAAAAAAA [XGTACX_site3264],8.1 ± 0.59
7,GAAATAATTTCATATACACACATATACATACATACA [CACACA_site1358],8.44 ± 0.72
8,ATATATATATATAATGCACACATTATGAATTATGTA [CACACA_site3384],11.3 ± 0.26
9,TATCCCTTAGAATACACACCCATATGAGGGTGAACT [CACACA_site5610],7.76 ± 0.26
10,AAAAGGAAAATACTAGCACACAATATATAATAAACA [CACACA_site285],7.99 ± 0.49
11,ATATTACACATATATGCACACATTGTAGTTATTTAT [CACACA_site8843],9.34 ± 0.26
12,TAATATATATATATGGTGCATTTAATTTATATATAA,11.2 ± 0.74
13,AAAATAAACTATAGTACACACTTATTATTATGAAAT [CACACA_site5488],7.92 ± 0.3
14,ATAAAGATTAACAAAGTGCATTTATATATATAATCT [GTGCAC_site9407],9.865 ± 0.092
15,TTTTACAAAATAAAAATATAGAATACGGTAAATTAT [GTGCAC_negctrl_site40],7.87 ± 0.73
